Test results from PubChem BioAssay AID463173 (ICCB-Longwood Screening Facility, Harvard Medical School, 2010).
The whole screen tested about 52,000 compounds, of which about 4,300 (8.3%) were called active. The list comes from a sample in which actives are over-represented; it also holds similar structures and randomly drawn compounds. Values without a mark were called inactive. Rule as the data show it: active = survival mostly below about 52% (no sharp cut-off); inactive = mostly above about 56%.

Tested on: DeltatarO mutant
Experiment: growth inhibition of S. aureus wild type versus tarO mutant, primary screen, teichoic acid synthesis inhibitors, RN4220, OD600 (AID 463173)
Details: OD600, 18 h, hits give low values, screened at 18.75 µg/mL (by protocol)

Point of comparison: O=C(Nc1ccc(S(=O)(=O)N(Cc2ccccc2)c2ccccc2)cc1)c1ccccc1F, survival 58%. Against it:
- COc1ccc(C2=Nc3ccc(OC(F)(F)F)cc3NC(c3cccnc3)=N2)cc1 — higher, 67%
- CC(C)Oc1ccc(CNS(=O)(=O)c2cnc(N)nc2)cc1 — higher, 115%
- COc1cccc(CNS(=O)(=O)c2cnc(N)nc2)c1 — higher, 64%
- CCc1nn(C(C)C(=O)N2CCN(c3cccc(C(F)(F)F)c3)CC2)c(=O)c2cc3occc3n12 (stereo not drawn) — higher, 73%
- COc1ccc(OC)c(CCNC(=O)CCn2c(=O)c3cccn3c3cccnc32)c1 — higher, 84%
- CCN(CC)c1ccc(-n2nc3cc(C)c(NC(C)=O)cc3n2)cc1 — higher, 92%
- Cc1cc2nn(-c3ccc(F)cc3)nc2cc1NC(=O)c1cccc2c(Cl)cccc12 — higher, 59%
- CCN(CC)c1ccc(NC(=O)CN2CCN(c3ccccc3F)CC2)cc1 — higher, 75%
- CCN(CC)c1ccc(-n2nc3cc(C)c(NC(=O)c4ccccc4C)cc3n2)c(C)c1 — higher, 73%
- Cc1cc2nn(-c3ccc(F)cc3)nc2cc1NC(=O)c1cccc2ccccc12 — higher, 68%
- Cc1c(Cl)cccc1Nc1sc(C(=O)c2ccccc2)c(N)c1S(=O)(=O)c1ccccc1 — higher, 71%
- Cc1cc(C)cc(OCCSc2nc(-c3ccc(C(C)(C)C)cc3)nc3cc(=O)[nH]n23)c1 — higher, 83%
- Cn1c(CNC(=O)CSc2n[nH]c(-c3ccccc3)n2)nc2ccccc21 — higher, 89%
- O=C(NCCSc1c(-c2ccc(Cl)cc2)[nH]c2ccccc12)c1ccc(S(=O)(=O)N2CCOCC2)cc1 — higher, 68%
- CCOC(=O)c1sc2ccccc2c1S(=O)(=O)Nc1ccc(N(C)C)cc1 — higher, 126%
- CC(C)c1ccc2occ(CC(=O)N(Cc3ccc(F)cc3)C3CCS(=O)(=O)C3)c2c1 (stereo not drawn) — higher, 61%
- Cc1ccc(CNC(=O)c2ccc3c(c2)nc2n3CCCC2)cc1 — higher, 86%
- Cc1cn2c(=O)cc(COC(=O)c3ccc(NC(=O)c4ccc(F)cc4)cc3)nc2s1 — higher, 96%
- Cc1cn2c(=O)cc(COC(=O)c3cccc(NC(=O)c4ccc(C(C)(C)C)cc4)c3)nc2s1 — higher, 103%
- CC(Oc1ccccc1)C(=O)Nc1ccc(C(=O)OCc2cc(=O)n3ccsc3n2)cc1 (stereo not drawn) — higher, 87%
- Cc1cn2c(=O)cc(COC(=O)c3cccc(NC(=O)C(C)Oc4ccccc4)c3)nc2s1 (stereo not drawn) — higher, 95%
- COc1ccccc1CNC(=O)CCCc1nnc2n(CC(C)C)c(=O)c3sccc3n12 — higher, 95%
- CCN(CC)C(=O)N1CCN(C(=O)N(CC)CC)CC1 — higher, 79%
- CCCCOC(=O)Cc1c(C)[nH]c(=O)[nH]c1=O — higher, 114%
- CC(NC1CCCC1)c1ccccc1 (stereo not drawn) — higher, 84%
- COc1ccc(CCNC(=O)CSc2ncc3c(n2)-c2cc(Cl)ccc2N(Cc2ccccc2)S3(=O)=O)cc1OC — higher, 87%
- COc1cccc(N2CCN(C(=O)c3cnc4c(-c5ccccc5)c(C)nn4c3C)CC2)c1 — higher, 87%
- COc1ccccc1N1CCN(C(=O)c2cc(-c3ccc(C)c(F)c3)on2)CC1 — higher, 66%
- COc1ccc(-c2cc(C(=O)N3CCN(c4ccc(F)cc4)CC3)no2)cc1OC — lower, 57%
- Cc1nn2c(C)c(C(=O)N3CCN(c4ccc(Cl)cc4)CC3)cnc2c1-c1ccc(F)cc1 — higher, 88%
- COc1ccccc1N1CCN(C(=O)c2cc(-c3ccc(F)cc3)on2)CC1 — lower, 46%
- COc1ccc(N2CCN(C(=O)c3cc(-c4ccc(C)c(F)c4)on3)CC2)cc1 — higher, 92%
- COc1ccc(S(=O)(=O)NCCc2sc(C)nc2C)cc1F — higher, 88%
- CC(C)N(C(C)C)S(=O)(=O)c1ccccc1 — higher, 100%
- COc1ccc(-c2nc3cccc(C)n3c2NC(C)(C)C)cc1O — higher, 109%
- COCCN1C(=O)N(c2cccc(OC)c2)C(=O)C1CC(=O)Nc1ccccc1 (stereo not drawn) — higher, 139%
- CCOC(=O)c1sc(NC(=O)CSc2nnc(Cn3nnc4ccccc43)n2C)nc1C — higher, 94%
- O=C(CSc1nc(=O)[nH]c2c1CCC2)NCc1ccc(Cl)cc1 — higher, 67%
- COc1ccc(NC(=O)Nc2nnc(N3CCCCCC3)s2)cc1 — higher, 72%
- CC(C(=O)NCCSCc1cccc(Cl)c1)N(c1ccccc1)S(C)(=O)=O (stereo not drawn) — higher, 61%
- CSc1ncc(Cl)c(C(=O)N(Cc2ccc(C)cc2)C2CCS(=O)(=O)C2)n1 (stereo not drawn) — higher, 88%
- O=C(CN1C(=O)COc2ccc(S(=O)(=O)N3CCOCC3)cc21)N1CCN(c2ccc(Cl)cc2)CC1 — higher, 92%
- CCOc1ccc(C(=O)Nc2c(C(=O)Nc3ccccc3OC)oc3ccccc23)cc1OCC — higher, 65%
- CCn1c(SCC(=O)c2ccc(C)cc2)nnc1C1CC1 — higher, 66%
- COc1ccc2oc(-c3cccc(F)c3)cc(=O)c2c1 — higher, 99%
- CCCC(=O)Oc1ccc2ccc(=O)oc2c1 — higher, 89%
- Cc1cc(C)nc(SCC(=O)Oc2ccc3oc(=O)cc(C)c3c2)n1 — higher, 95%
- COc1ccc(-c2cc(=O)c3cc(OCC(=O)OC(C)C)ccc3o2)cc1 — higher, 124%
- O=C(Cn1c(=O)n(-c2ccccc2)c(=O)c2c3c(sc21)CCCC3)Nc1ccc(F)cc1 — higher, 98%
- CCc1ccc(CNC(=O)c2cnc(N3CCCCC3)c3ccccc23)cc1 — higher, 94%
- COc1ccccc1NC(=O)c1cc(S(=O)(=O)N2CCc3ccccc32)ccc1F — higher, 81%
- CCNC(=O)CC1C(=O)N(c2ccc(C)cc2)C(=O)N1CCC(C)C (stereo not drawn) — higher, 91%
- CC(C)c1ccc(NC(=O)CCNS(=O)(=O)c2cccc3nsnc23)cc1 — lower, 50%
- CNC(=O)c1ccc2nc(CCc3ccccc3)oc2c1 — higher, 80%
- O=C(NCCCN1CCN(c2ccccc2F)CC1)c1ccc2nc(CCc3ccccc3)oc2c1 — higher, 87%
- CC(=O)c1cccc(NC(=O)c2ccc3nc(Cc4ccccc4)oc3c2)c1 — higher, 63%
- CCNC(=O)c1ccc2nc(Cc3ccccc3)oc2c1 — higher, 101%
- O=C(NCCCN1CCN(c2ccccc2)CC1)c1ccc2nc(Cc3ccccc3)oc2c1 — higher, 92%
- Cc1ccccc1NC(=O)c1ccc2nc(Cc3ccccc3)oc2c1 — higher, 102%
- Cc1ccc(-c2nnc(Nc3ccc(O)cc3)c3ccccc23)cc1S(=O)(=O)N1CCOCC1 — higher, 65%
- O=C1C2C3C=CC(C3)C2C(=O)N1CCN1C(=O)C2C3C=CC(C3)C2C1=O (stereo not drawn) — higher, 101%
- COc1ccccc1NC(=O)C1=C(C)Nc2nc(SC)nn2C1c1ccccc1Cl (stereo not drawn) — higher, 87%
- CCOc1ccc(CNC(=O)CSc2c3c(nc4ccc(Cl)cc24)CCCC3)cc1 — higher, 70%
- COCCCNC(=O)CSc1c2c(nc3ccc(Cl)cc13)CCCC2 — higher, 68%
- CCCNC(=O)CSc1c2c(nc3ccc(Cl)cc13)CCCC2 — higher, 62%
- COC(=O)c1ccccc1NC(=O)CSc1c2c(nc3ccc(Cl)cc13)CCCC2 — higher, 86%
- CC(C)OCCCNC(=O)CSc1c2c(nc3ccc(Cl)cc13)CCCC2 — higher, 71%
- CCN(CC)CCNC(=O)c1c(C)oc2ncn(C)c(=O)c12 — higher, 91%
- Cc1ccc(CNC(=O)C2CCCN(c3nc4c(C)cc(C)cc4s3)C2)cc1 (stereo not drawn) — higher, 94%
- CCC(=O)NC1CCC(c2ccccc2)CC1 (stereo not drawn) — higher, 97%
- Cc1ccc(OC(=O)c2cccnc2)cc1 — higher, 97%
- Cc1ccc(C)c(N2CCN(C(=O)c3cc4ccc5cccnc5c4[nH]3)CC2)c1 — higher, 95%
- Cc1c(C(=O)N2CCCCC2)c(S(=O)(=O)NCc2ccc(N(C)C)cc2)c(C)n1C — higher, 120%
- COc1cccc(-c2nnn(CCc3nn[nH]n3)n2)c1 — higher, 84%
- CCOC(=O)CCN(c1ccccc1)S(=O)(=O)c1ccc2[nH]c(=O)ccc2c1 — higher, 95%

With COc1ccc(CNS(=O)(=O)c2cnc(N)nc2)cc1 the survival was -2% (active).
With Cc1cc2nn(-c3ccccc3)nc2cc1NC(=O)c1cccc2c(Cl)cccc12 the survival was 43% (active).
With CCN(CC)c1ccc(-n2nc3cc(C)c(NC(=O)c4ccccc4F)cc3n2)cc1 the survival was 56% (active).
For CCN(CC)c1ccc(NC(=O)c2ccccc2F)cc1, the survival was 63% (active).
With Cc1cn2c(=O)cc(COC(=O)c3ccc(NC(=O)c4ccc(C(C)(C)C)cc4)cc3)nc2s1 the survival was 20% (active).
With Cc1cn2c(=O)cc(COC(=O)c3ccc(NC(=O)C(C)Oc4ccccc4)cc3)nc2s1 (stereo not drawn) the survival was 8% (active).
For COc1cccc(-c2cc(C(=O)N3CCN(c4ccc(F)cc4)CC3)no2)c1, the survival was 44% (active).
COc1cccc(-c2cc(C(=O)N3CCN(c4ccccc4OC)CC3)no2)c1 was tested, and the survival was -4% (active).
In the case of COc1cccc(N2CCN(C(=O)c3cnc4c(-c5ccc(F)cc5)c(C)nn4c3C)CC2)c1, the survival is reported as -5% (active).
With CCCCC(=O)Oc1ccc2oc(-c3ccc(OC)cc3)cc(=O)c2c1 the survival was 30% (active).
In the case of COC(=O)COc1ccc2oc(-c3ccc(OC)cc3)cc(=O)c2c1, the survival is reported as 36% (active).
In the case of O=C(NCCCN1CCN(c2ccccc2F)CC1)c1ccc2nc(Cc3ccccc3)oc2c1, the survival is reported as 46% (active).
CNC(=O)c1ccc2nc(Cc3ccccc3)oc2c1 was tested, and the survival was 37% (active).
Cc1ccc(NC(=O)c2ccc3nc(Cc4ccccc4)oc3c2)cc1F was tested, and the survival was 25% (active).
In the case of CCOc1ccccc1NC(=O)CSc1c2c(nc3ccc(Cl)cc13)CCCC2, the survival is reported as 45% (active).
In the case of CCCCNC(=O)CSc1c2c(nc3ccc(Cl)cc13)CCCC2, the survival is reported as 38% (active).
In the case of CC(C)CCNC(=O)CSc1c2c(nc3ccc(Cl)cc13)CCCC2, the survival is reported as 51% (active).
